Several values for one entry are separate records, joined by “and”; a condition that tells them apart may be missing. Equal values may be shown once. Results filed as inconclusive are left out. Activity calls are given as the source filed them. Unless noted, calls come from the whole dose curve; as a rule, active = well fitted curve in either direction with a large enough effect (not every such curve was filed as active); inconclusive = small, poorly fitted or top-dose-only effect, or another doubt; inactive = flat fitted curve, though single readings scatter.

The target of test [1] is Lysosomal acid glucosylceramidase (Homo sapiens) (UniProt P04062). Put plainly: Glucocerebrosidase-p2 (AID 348; in the data active = potency below about 10 µM; note: potency is the fitted concentration of half-maximal effect). The settings on record: purified GBA, blue fluorogenic substrate, 40 min. The procedure, abridged: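 Compounds titrated from 0.6 nM upwards against 0.2 nM enzyme in pH 5.9 citric acid/KH2PO4, taurocholate, tween-20; blue fluorogenic substrate 80 uM, 40 min room temperature, stopped and read Ex 365/Em 440 for AC50.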
Lysosomal acid glucosylceramidase (Homo sapiens), sequence (P04062 whole entry, looked up): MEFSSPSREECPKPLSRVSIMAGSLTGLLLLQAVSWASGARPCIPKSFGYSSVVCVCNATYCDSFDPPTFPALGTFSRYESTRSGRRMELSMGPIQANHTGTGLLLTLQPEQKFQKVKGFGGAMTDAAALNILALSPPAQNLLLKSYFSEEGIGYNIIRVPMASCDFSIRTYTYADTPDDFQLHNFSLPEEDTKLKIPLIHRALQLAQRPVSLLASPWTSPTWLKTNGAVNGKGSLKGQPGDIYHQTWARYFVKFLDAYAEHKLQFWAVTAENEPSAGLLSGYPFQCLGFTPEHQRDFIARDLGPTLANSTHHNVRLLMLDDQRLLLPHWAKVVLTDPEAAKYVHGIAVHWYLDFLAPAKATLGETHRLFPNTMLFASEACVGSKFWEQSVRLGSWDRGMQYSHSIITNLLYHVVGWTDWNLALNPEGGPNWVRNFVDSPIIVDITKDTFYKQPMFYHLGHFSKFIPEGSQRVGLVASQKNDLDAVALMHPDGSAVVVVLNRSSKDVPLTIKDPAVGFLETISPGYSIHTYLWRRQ

Test [2] can be described thus: AP1 Signaling Pathway (AID 357). Note: % is set by controls: 0 for no effect and ±100 for the full control effect. The settings on record: ME-180 AP-1-bla reporter, EGF-induced, beta-lactamase ratio, 5 h. The gist of the method: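 AP-1-bla ME-180 cells with beta-lactamase reporter under AP-1 response element, stimulated with EC50 EGF; compounds titrated, 5 hours at 37 degrees Celsius. CCF4 read at 460/530 nm ratio; positive and negative modulators judged by AC50.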

The target of test [3] is Cytochrome P450 1A2 (Homo sapiens) (UniProt P05177). Put plainly: p450-cyp1a2 (AID 410; calls by dose curve; note: potency is the fitted concentration of half-maximal effect;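 for activity change, negative = inhibition: -100% = full effect of reference inhibitor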). Conditions: recombinant CYP1A2, luciferin-ME demethylation, luminescence; series mostly up to 57 µM. The gist of the method:
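Inhibition was calculated relative to 57 uM furafylline (full inhibition). The reaction used human CYP1A2 at 20nM with Luciferin-ME at its Km, 100uM, driven by an NADPH-regenerating system for 60 min at room temperature.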

Test [4] can be described thus: NFAT Signaling Pathway (AID 444).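 Note: carbachol stimulus at about its EC50 of 1 µM final; % is set by controls: 0 for no effect and ±100 for the full control effect.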 Conditions: Jurkat NFAT-bla M1, carbachol, beta-lactamase ratio, 5 h; at 7.69 µM (top of the series) unless noted. The procedure, abridged: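 Read-out: CCF4 FRET ratio (460 nm/530 nm) after 1 h RT dye loading, used for %activity and AC50 from titration series. Cells: Jurkat NFAT-β-lactamase/M1 line, treated with compound plus 1 uM carbachol for 5 h, 37 °C.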

A short description of test [5]: Stat Signaling Pathway (AID 446).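 Note: ME-180 cervical cancer cells given 40 pM IL-6 alongside compound; SIE-controlled beta-lactamase reporter measured as 460/530 nm FRET emission ratio; % is set by controls: 0 for no effect and ±100 for the full control effect.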 The settings on record: ME-180 (cervical carcinoma) SIE beta-lactamase reporter, IL-6 stimulated, 5 h. The procedure, abridged: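 IL-6/STAT signaling read in ME-180 cells via an SIE beta-lactamase reporter. Stimulus was 40 pM IL-6 (its AC50) for 5 hrs, so both activation and inhibition register.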
In test [6] the target is Glucocorticoid receptor (Homo sapiens) (UniProt P04150). Put plainly: GR-EFC Redistribution (AID 451; calls by dose curve; note: potency is the fitted concentration of half-maximal effect). The settings on record: CHO-K1 GR-EFC translocation, beta-gal luminescence, 2 h. The procedure, abridged: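 Translocation of GR-ED fusion to nuclear EA restores b-gal, read by luminescence after 1 h room-temperature detection. Engineered CHO-K1 biosensor cells, 1,000/well, exposed 2 h at 37 C to titrations up to 46 uM final.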
Glucocorticoid receptor (Homo sapiens), sequence (P04150 whole entry, looked up, the tested form may be a part): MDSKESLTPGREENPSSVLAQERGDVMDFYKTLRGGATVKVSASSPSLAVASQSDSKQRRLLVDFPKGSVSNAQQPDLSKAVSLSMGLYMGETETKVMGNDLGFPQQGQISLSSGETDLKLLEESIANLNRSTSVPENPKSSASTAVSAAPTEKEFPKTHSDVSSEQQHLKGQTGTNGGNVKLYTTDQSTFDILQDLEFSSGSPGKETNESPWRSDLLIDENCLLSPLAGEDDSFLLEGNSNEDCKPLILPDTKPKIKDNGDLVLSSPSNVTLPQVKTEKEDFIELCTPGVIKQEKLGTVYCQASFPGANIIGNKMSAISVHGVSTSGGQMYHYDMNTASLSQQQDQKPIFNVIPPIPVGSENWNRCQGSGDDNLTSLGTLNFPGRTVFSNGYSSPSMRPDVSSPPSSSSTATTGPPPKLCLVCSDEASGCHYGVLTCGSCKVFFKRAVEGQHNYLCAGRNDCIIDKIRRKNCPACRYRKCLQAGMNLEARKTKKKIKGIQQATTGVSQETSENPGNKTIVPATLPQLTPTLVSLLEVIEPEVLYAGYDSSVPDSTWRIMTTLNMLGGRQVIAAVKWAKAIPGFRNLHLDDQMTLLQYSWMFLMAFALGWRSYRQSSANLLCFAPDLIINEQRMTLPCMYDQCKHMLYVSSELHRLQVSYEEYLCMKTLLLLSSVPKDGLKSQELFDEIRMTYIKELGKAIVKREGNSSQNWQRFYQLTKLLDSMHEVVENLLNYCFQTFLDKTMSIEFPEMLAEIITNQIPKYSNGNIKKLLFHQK

For test [7], the target named is Mitogen-activated protein kinase 10 (Mus musculus) (UniProt Q61831). Put plainly: JNK3 AlphaScreen Assay (AID 530).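 Note: kinase came from lysate of stimulated human HepG2 cells; signal reports phosphorylation of biotinylated GST-cJun 1-79 at Ser73 with 10 µM ATP; % is set by controls: 0 for no effect and ±100 for the full control effect.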 Conditions: JNK3 lysate, c-Jun phosphorylation; series mostly up to 57.1 µM. The procedure, abridged:
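Room-temperature AlphaScreen kinase assay; pre-activated HepG2 lysate as JNK3 source, biotin-GST-cJun(1-79) substrate, 10 uM ATP, compound 15 min preincubation.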
A general note: In Alpha technology, singlet oxygen from a donor bead excites a nearby acceptor bead.

In test [8] the target is 3',5'-cyclic-AMP phosphodiesterase 4B (Homo sapiens) (UniProt Q07343). Put plainly: qHTS Assay for Inhibitors of PDE-IV (AID 607; active = well fitted activation curve with a large enough effect in the main read-out, with a control signal flat, not every such curve was filed as active; note: % of control where 0% means no effect). Conditions: HEK293 ACTOne CNG channel cells, membrane potential fluorescence; series mostly up to 22.9 µM. The gist of the method: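 Live HEK293 cells with a modified cyclic nucleotide-gated (CNG) channel report intracellular cAMP via membrane-potential dye fluorescence (ex 535/em 590 nm). Endogenous PDE-IV was targeted. Compounds were tested at up to 22.9 uM final; RO 20-1724 100 uM served as control.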
3',5'-cyclic-AMP phosphodiesterase 4B (Homo sapiens), sequence (Q07343 whole entry, looked up): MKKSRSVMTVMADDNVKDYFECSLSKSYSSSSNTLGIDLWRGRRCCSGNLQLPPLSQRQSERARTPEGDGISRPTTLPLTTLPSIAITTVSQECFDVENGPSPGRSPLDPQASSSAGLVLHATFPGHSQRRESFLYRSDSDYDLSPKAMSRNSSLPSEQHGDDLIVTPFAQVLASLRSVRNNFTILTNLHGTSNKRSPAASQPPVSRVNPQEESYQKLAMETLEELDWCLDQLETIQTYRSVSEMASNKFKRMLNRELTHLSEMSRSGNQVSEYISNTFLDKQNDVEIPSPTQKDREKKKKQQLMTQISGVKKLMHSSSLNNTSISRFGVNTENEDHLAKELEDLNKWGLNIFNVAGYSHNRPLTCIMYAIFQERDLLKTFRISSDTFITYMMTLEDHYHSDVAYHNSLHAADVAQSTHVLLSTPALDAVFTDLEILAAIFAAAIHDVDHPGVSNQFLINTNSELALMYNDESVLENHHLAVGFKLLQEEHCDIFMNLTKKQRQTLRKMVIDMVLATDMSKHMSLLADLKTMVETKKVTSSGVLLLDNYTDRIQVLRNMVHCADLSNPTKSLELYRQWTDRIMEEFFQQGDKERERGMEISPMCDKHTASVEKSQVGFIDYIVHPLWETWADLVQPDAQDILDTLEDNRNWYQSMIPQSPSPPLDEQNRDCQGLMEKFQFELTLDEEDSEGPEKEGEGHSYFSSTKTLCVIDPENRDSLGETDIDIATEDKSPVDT
(In qHTS, concentration-response curves come from the screen itself.)

The target in test [9] is Cytochrome P450 3A4 (Homo sapiens) (UniProt P08684). Put plainly: qHTS Assay for Inhibitors and Substrates of Cytochrome P450 3A4 (AID 884; active = well fitted curve in the direction sought with a large enough effect; an effect the other way counts as inactive or inconclusive; note: nearly all actives have a fitted effect of over 50% in size; note: potency is the fitted concentration of half-maximal effect). The settings on record: recombinant CYP3A4, Luciferin-PPXE luminescence; series mostly up to 57.1 µM. The procedure, abridged: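 20 nM human CYP3A4 with 25 uM Luciferin-PPXE (at KM) in 200 mM KPO4, preincubated 10 min with compound; NADPH regeneration started a 60 min RT reaction. Luciferin detected by luminescence, normalized to 57 uM ketoconazole as full inhibition.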
Cytochrome P450 3A4 (Homo sapiens), sequence (P08684 whole entry, looked up): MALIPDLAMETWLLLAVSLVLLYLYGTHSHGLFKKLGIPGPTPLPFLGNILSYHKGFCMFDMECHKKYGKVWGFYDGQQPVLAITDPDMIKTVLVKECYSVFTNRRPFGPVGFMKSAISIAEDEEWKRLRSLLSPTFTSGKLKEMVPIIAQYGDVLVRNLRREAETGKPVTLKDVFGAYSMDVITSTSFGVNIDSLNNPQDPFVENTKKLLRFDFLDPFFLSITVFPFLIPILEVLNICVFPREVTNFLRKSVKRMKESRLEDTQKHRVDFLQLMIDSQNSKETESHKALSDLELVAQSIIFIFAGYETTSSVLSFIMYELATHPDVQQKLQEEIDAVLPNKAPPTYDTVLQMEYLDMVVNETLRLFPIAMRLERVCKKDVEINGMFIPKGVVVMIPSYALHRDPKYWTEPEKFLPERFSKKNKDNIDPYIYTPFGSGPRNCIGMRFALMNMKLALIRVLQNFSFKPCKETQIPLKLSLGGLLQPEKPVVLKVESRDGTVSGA

A short description of test [10]: qHTS Assay for Lipid Storage Modulators (AID 1519; calls by dose curve). Conditions: Drosophila S3 cells, BODIPY lipid droplet/cell ratio, laser cytometry, cells loaded with oleic acid. The gist of the method:
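Cells seeded at 5,000 per well were treated with compounds over a concentration series and loaded with oleic acid (400 uM, as added). Lipid droplet fluorescence (488 nm excitation, 500-530 nm channel) was read by laser-scanning cytometry and normalized to 20 uM Triacsin C.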

For test [11], the target named is Glucocorticoid receptor (Homo sapiens) (UniProt P04150). Put plainly: GR-GFP Redistribution (AID 450;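 active = compounds whose dose series gives a full or clear partial fitted curve of increased nuclear translocation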; note: potency is the fitted concentration of half-maximal effect). The settings on record: U2OS GR-GFP nuclear translocation, laser cytometry, 2 h.
In test [12] the target is Cytochrome P450 3A4 (Homo sapiens) (UniProt P08684). Put plainly: qHTS Assay for Activators of Cytochrome P450 3A4 (AID 885; active = well fitted curve in the direction sought with a large enough effect; an effect the other way counts as inactive or inconclusive; note: nearly all actives have a fitted effect of over 65% in size). Conditions: recombinant CYP3A4, Luciferin-PPXE luminescence, 60 min; series mostly up to 57.1 µM. The gist of the method: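 Quantitative HTS format: compounds preincubated with 20nM human CYP3A4 and Luciferin-PPXE substrate at KM, reaction started by NADPH regeneration, stopped after 60 min, luciferase luminescence read 20 min later.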

Test [13] in a line: Confirmation and Secondary Assay for Modulators of Hemoglobin Beta Chain Splicing at IVS2 654 locus (AID 910; active = well fitted curve in the direction sought with a large enough effect; an effect the other way counts as inactive or inconclusive;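 note: HeLa cells stably carrying EGFP split by mutant beta-globin IVS2-654 intron; per-well total GFP intensity by laser scanning cytometry after 2-day treatment; % of control where 0% means no effect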). Conditions: HeLa EGFP-654 splicing reporter, GFP fluorescence, 48 h; series mostly up to 38.3 µM. The procedure, abridged:
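Readout: per-well total peak green fluorescence (488 nm ex, 500–520 nm em) from objects 5–250 µm, reflecting correct splicing of an EGFP-654 reporter. Compounds were applied for 2 days at 37 °C to overnight-plated HeLa EGFP-654 cells; controls were DMSO and 500 nM IVS2-654 PNA.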

A short description of test [14]: Confirmation and Secondary Assay for Modulators of Hemoglobin Beta Chain Splicing at IVS2 705 locus (AID 930; active = well fitted curve in the direction sought with a large enough effect; an effect the other way counts as inactive or inconclusive;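 note: HeLa cells stably expressing the EGFP-705 splicing reporter; GFP fluorescence per well restored by corrected splicing of the IVS2-705 intron in EGFP; % of control where 0% means no effect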). The settings on record: HeLa EGFP-705 splicing reporter, GFP fluorescence, 48 h; series mostly up to 38.3 µM. The gist of the method: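 HeLa EGFP-705 reporter; 500 cells/well, o/n 37C 5% CO2; cpd 2 d; 488 ex/500-520 em laser scan; total peak GFP intensity/well. Ref: 500 nM […] antisense PNA.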

Test [15] has as its target Ubiquitin carboxyl-terminal hydrolase 1 (Homo sapiens) (UniProt O94782). Put plainly: Inhibitors of USP1/UAF1: Pilot qHTS (AID 504865; active = well fitted curve in the direction sought with a large enough effect; an effect the other way counts as inactive or inconclusive; note: nearly all actives have a fitted effect of over 35% in size; note: potency is the fitted concentration of half-maximal effect). The settings on record: purified USP1/UAF1, Ub-rhodamine cleavage fluorescence; series mostly up to 54.9 µM. The procedure, abridged:
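Kinetic fluorescence assay: 1nM USP1/UAF1, 15 min compound preincubation, then 150nM Ub-Rho; 480/540 nm.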

The target in test [16] is Cytochrome P450 2C19 (Homo sapiens) (UniProt P33261). Put plainly: qHTS Assay for Inhibitors and Substrates of Cytochrome P450 2C19 (AID 899; active = well fitted curve in the direction sought with a large enough effect; an effect the other way counts as inactive or inconclusive; note: % is set by controls: 0 for no effect and ±100 for the full control effect; nearly all actives have a fitted effect of over 60% in size). Conditions: recombinant CYP2C19, luciferin-H EGE luminescence; series mostly up to 57.1 µM. The procedure, abridged: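 5nM enzyme + 10uM Luciferin-H EGE (=KM), 50mM KPO4; cpd pin-transferred, 10 min 37C; NADPH regen, 60 min 37C; stopped w/ luciferin detection reagent, 20 min; luminescence. Normalized to 57uM ketoconazole (AC100).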
Cytochrome P450 2C19 (Homo sapiens), sequence (P33261 whole entry, looked up): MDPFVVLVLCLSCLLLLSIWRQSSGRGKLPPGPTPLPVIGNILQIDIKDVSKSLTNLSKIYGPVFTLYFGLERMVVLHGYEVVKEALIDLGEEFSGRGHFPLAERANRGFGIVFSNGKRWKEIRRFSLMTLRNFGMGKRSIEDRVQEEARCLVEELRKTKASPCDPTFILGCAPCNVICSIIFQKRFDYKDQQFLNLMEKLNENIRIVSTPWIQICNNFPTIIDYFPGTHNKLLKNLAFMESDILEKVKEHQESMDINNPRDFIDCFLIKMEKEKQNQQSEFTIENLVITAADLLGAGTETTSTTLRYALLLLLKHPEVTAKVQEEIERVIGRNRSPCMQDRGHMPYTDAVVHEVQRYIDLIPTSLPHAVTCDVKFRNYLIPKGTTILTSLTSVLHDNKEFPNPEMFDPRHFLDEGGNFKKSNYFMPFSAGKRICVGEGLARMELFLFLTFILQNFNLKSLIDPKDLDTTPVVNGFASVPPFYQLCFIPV

Test [17] in a line: qHTS profiling for inhibitors of Plasmodium falciparum proliferation (AID 504749; active = well fitted curve in the direction sought with a large enough effect; an effect the other way counts as inactive or inconclusive;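 note: 0% = DMSO vehicle and full inhibition = artemisinin control; nearly all actives have a fitted effect of over 60% in size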). Conditions: P. falciparum in erythrocytes, SYBR Green DNA, 72 h, at 28.7 µM (top of the series). The procedure, abridged:
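Three-day growth assay of blood-stage parasites in erythrocytes (0.3% parasitemia, 2.5% hematocrit) at 37 C, 5% CO2, quantified by SYBR Green DNA staining after overnight detergent lysis.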

Setting [18] is: at 7.69 µM (top of the series) unless noted.
Setting [19] is: measured here: cell count channel max response.
Where [20] appears, read: measured here: lipid channel max response.

Cytochrome P450 1A2 (Homo sapiens), sequence (P05177 whole entry, looked up): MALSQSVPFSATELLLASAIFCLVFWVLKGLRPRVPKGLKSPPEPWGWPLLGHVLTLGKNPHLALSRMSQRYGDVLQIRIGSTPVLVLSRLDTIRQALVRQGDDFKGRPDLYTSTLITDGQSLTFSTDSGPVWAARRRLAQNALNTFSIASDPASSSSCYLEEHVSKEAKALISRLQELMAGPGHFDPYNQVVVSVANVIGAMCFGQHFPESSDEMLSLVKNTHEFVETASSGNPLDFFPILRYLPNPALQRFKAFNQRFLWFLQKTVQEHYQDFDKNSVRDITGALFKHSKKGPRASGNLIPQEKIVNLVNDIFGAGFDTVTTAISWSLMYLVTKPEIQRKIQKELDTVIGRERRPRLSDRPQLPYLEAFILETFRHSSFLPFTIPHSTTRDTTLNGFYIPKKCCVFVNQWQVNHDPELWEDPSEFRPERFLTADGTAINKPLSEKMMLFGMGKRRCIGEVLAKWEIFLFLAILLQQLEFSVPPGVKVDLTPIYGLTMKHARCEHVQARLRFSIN
Ubiquitin carboxyl-terminal hydrolase 1 (Homo sapiens), sequence (O94782 whole entry, looked up): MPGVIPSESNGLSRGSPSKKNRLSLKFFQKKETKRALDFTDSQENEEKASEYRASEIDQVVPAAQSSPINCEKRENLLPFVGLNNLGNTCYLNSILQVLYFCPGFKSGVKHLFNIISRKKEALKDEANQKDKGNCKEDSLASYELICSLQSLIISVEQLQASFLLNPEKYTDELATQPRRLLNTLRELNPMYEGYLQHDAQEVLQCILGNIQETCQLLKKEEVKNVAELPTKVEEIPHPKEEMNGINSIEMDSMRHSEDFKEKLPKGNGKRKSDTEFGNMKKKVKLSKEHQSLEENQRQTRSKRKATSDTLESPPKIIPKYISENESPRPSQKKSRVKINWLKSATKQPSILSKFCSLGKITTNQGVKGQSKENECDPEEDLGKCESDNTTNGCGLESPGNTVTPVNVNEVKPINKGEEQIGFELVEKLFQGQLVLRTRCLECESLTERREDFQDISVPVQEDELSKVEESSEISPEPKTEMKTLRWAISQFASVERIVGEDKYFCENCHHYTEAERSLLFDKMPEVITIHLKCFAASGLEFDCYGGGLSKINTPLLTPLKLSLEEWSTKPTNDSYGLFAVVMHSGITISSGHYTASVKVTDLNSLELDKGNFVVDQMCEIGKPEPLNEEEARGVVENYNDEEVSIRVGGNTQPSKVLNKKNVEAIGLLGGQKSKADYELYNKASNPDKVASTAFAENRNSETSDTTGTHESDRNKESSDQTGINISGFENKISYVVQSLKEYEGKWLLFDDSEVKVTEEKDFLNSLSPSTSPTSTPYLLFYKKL

Take `Cn1cccc1C(=O)N1CCC2(CCN(C(=O)Nc3ccccc3)CC2)CC1`: the Potency in test [1] is > 11.4 µM (inactive); in [6], > 46 µM (inactive). For the same compound, the figures for the activity change, negative = inhibition in test [2] (setting [18]), in test [4] and in [10] (at 57.5 µM (top of the series)) were -3.67% (inactive), 5.41% (inactive) and 5.15% (inactive), respectively. In addition, the Potency result in [3], in test [7], in test [8] and in test [9] was “inactive” throughout. Further, the activity, negative = inhibition in test [5] (setting [18]) was -8.38% (inactive). The figures for the max response in test [10] (setting [19]) and in [10] (setting [20]) were 0.66% and 6.81%, respectively.

Take `c1ccc2c(Nc3ccncc3)nc(-c3ccoc3)nc2c1`: the Potency was 7.37 µM (active) in test [1]; 0.158 µM (active) in test [3]; > 46 µM (inactive) in [11]; > 46 µM (inactive) in test [6]; 1.26 µM (active) in [9]; 44.7 µM (active) in [15]. The values for the activity change, negative = inhibition in test [2] (setting [18]), in test [4] and in test [10] (at 57.5 µM (top of the series)) were -7.11% (inactive), -19.5% (inactive) and 14.9% (inactive), respectively. The activity, negative = inhibition in [5] (setting [18]) is 3.23% (inactive). The Potency entry in test [7], in test [12] and in test [13] was “inactive” each time. In addition, the compound was called inactive in [14]. Further, the max response in test [10] (setting [19]) was found to be 5.31%; in [10] (setting [20]) it was 22.2%.

Regarding `CNc1nc(-c2ccccc2OC)nc2ccccc12`, the Potency was > 11.4 µM (inactive) in test [1], 0.398 µM (active) in [3], > 46 µM (inactive) in test [11] and > 46 µM (inactive) in test [6]. The activity change, negative = inhibition in [2] (setting [18]) is 7.61% (inactive); in [4], -10.4% (inactive); in test [10] (at 57.5 µM (top of the series)), 2.04% (inactive). For the same compound, in test [5] (setting [18]), the activity, negative = inhibition is 17.7% (inactive). The Potency entry in [7], in test [8], in test [12], in [16], in [13] and in test [15] was “inactive” throughout. In addition, in [14], the compound was classed as inactive. For the same compound, the results for the max response in test [10] (setting [19]) and in test [10] (setting [20]) were -10.6% and -7.86%, respectively.

Consider `CN1CCCC[C@@H]1CCN1c2ccccc2Sc2ccc(S(C)=O)cc21` (some centres not stated), for which the Potency in [1] was > 11.4 µM (inactive); in [11], > 20.6 µM (inactive) and > 46 µM (inactive); in [6], > 20.6 µM (inactive) and > 9.22 µM (inactive). Also, the activity change, negative = inhibition in test [2] (at 7.69 µM (top of the series)) was -6.82% (inactive); in test [2] (at 17.2 µM (top of the series)) it was 10.1% (inactive); in [4], 1.36% (inactive); in test [10] (at 25.7 µM (top of the series)), -3.11% (inactive). Moreover, the Potency entry in [3], in test [7], in [8] and in test [15] was “inactive” in each case. The activity, negative = inhibition in test [5] (at 7.69 µM (top of the series)) is 0.0805% (inactive); in [5] (at 17.2 µM (top of the series)), -1.79% (inactive); in test [17] (parasite line A), 1.72% (inactive); in test [17] (parasite line B), 1.85% (inactive). Moreover, the max response in test [10] (setting [19]) is -6.84%; in [10] (setting [20]), -7.46%.

Take `Cc1cccc(CNc2ccnc(-c3ccc(C(=O)N(C)C)cc3)n2)c1`: the Potency in [1] is > 11.4 µM (inactive); in test [3] it was 25.1 µM (active); in [11], > 46 µM (inactive); in test [6] it was > 46 µM (inactive). The values for the activity change, negative = inhibition in [2] (setting [18]), in [4] and in test [10] (at 57.5 µM (top of the series)) were -17.2% (inactive), 6.95% (inactive) and 7.06% (inactive), respectively. Also, the activity, negative = inhibition in test [5] (setting [18]) was -2.13% (inactive). In addition, the Potency entry in [7], in [9], in [13] and in [15] was “inactive” each time. For the same compound, in test [14], the outcome was inactive. For the same compound, the max response in test [10] (setting [19]) was -6.92%; in test [10] (setting [20]), 0.35%.

Values taken from PubChem BioAssay (NCATS).
